Source: PubChem BioAssay
RORgamma inh = ROR gamma (mouse) transcription inhibition; P51450; Drosophila S2 Gal4-RORgamma UAS-luciferase reporter, 20 h; Potency, µM (titrated, usually from 53.6 µM), for inactives: top-dose activity change, negative = inhibition, usual class: inhibitors; 310,000 compounds, 5.4% hits; AID 2551; note: potency is the fitted concentration of half-maximal effect; % is set by controls: 0 for no effect and ±100 for the full control effect; nearly all actives have a fitted effect of over 60% in size
Target sequence (P51450 whole entry, looked up, the tested form may be a part): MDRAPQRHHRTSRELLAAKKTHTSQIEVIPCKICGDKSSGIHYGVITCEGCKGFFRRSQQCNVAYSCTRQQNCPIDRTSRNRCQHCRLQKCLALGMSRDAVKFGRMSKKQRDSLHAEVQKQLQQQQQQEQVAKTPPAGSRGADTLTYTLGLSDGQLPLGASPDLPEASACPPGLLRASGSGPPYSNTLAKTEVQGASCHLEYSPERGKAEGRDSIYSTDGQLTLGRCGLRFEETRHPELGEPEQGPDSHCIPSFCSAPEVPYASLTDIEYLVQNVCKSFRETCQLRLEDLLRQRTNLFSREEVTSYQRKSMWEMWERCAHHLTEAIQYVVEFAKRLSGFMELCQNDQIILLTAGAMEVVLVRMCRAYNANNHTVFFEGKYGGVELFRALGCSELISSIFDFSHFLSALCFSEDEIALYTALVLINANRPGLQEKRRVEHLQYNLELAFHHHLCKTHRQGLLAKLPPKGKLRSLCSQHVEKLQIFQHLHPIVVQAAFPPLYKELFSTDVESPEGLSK
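Drosophila Schneider cells stably carrying a metallothionein-driven Gal4 DBD–ROR gamma fusion and a UAS-Photinus luciferase reporter were exposed to compound for 1 hr, then induced with copper sulfate (700 uM final) for 20 hr at ambient temperature before luminescence reading.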
TRPV1 PAM = potentiators of human vanilloid receptor 1 (TRPV1); 320,000 compounds, 0.02% hits; Q8NER1; TRPV1-expressing cells, Fluo-8 calcium influx, capsaicin EC20 potentiation; potentiation, % at 8.33 µM; AID 540277; in the data active = potentiation above about 80%; inconclusive = between about 30% and that limit; note: 0% is about no effect
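Fluo-8 calcium influx in TRPV1-expressing cells, kinetic read (ex 480/em 520 nm). Compound added and read 3 min for agonist activity, followed by capsaicin at EC20 final and 2 min further read for enhancement.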
TRPV1 ag = activates the human vanilloid receptor TRPV1; activation, % at 8.33 µM; 320,000 compounds, 0.19% hits; Q8NER1; TRPV1-expressing cells, Fluo-8 calcium influx, agonist mode; in the data active = activation above about 80%; inconclusive = between about 30% and that limit; note: 0% is about no effect
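Cells expressing TRPV1 were dye-loaded with Fluo-8 and read kinetically: 10 s baseline, 3 min after compound (agonist portion), then 2 min after EC20 capsaicin (allosteric enhancer portion). Calcium-bound dye fluorescence at 480/520 nm.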
Gal4-VP16 FLuc = counter-screen for ROR gamma inhibitors: Gal4-VP16 reporter; Drosophila S2 Gal4-VP16 UAS-luciferase, luminescence, 20 h; Potency, µM (titrated, usually from 53.6 µM), inactives show top-dose activity, negative = inhibition, actives largely listed as inhibitors; 310,000 compounds, 3.5% hits;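 note: Gal4-VP16 expression switched on by copper sulfate through the metallothionein promoter; potency is the fitted concentration of half-maximal effect; % is set by controls: 0 for no effect and ±100 for the full control effect; nearly all actives have a fitted effect of over 50% in size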
uPA surface inh = blocks generation of uPA at the cell surface. cell surface uPA generation assay, qHTS. Potency, µM (series often up to 38.3 µM), without a hit: top-dose activity change, negative = inhibition, hits mostly inhibitors. 330,000 compounds, 0.31% hits; active = well fitted inhibition curve with a large enough effect; inconclusive = small, poorly fitted or top-dose-only effect; inactive = no such curve, though single readings can be large or run the other way; tested in mouse RAW 264.7 cells; note: potency is the fitted concentration of half-maximal effect; % is set by controls: 0 for no effect and ±100 for the full control effect; nearly all actives have a fitted effect of over 55% in size
* marks the source's active call; other numbers are inactive results; ? = inconclusive; · = no result shown; [ ] = remark or other dose. Rows were chosen to be rich in hits. Some 5.8% of all compounds tested hit in one or more screens of this group. Unless noted, calls come from the whole dose curve; as a rule, active = well fitted curve in the direction sought with a large enough effect; inconclusive = small, poorly fitted or top-dose-only effect, or another doubt; inactive = no such curve, though single readings can be large; an effect the other way counts as inactive or inconclusive.

SMILES	RORgamma inh	TRPV1 PAM	TRPV1 ag	Gal4-VP16 FLuc	uPA surface inh
O=C(Nc1nc2cc3c(cc2s1)OCO3)C1CC1	19.0%	-23.3	6.5	-10.9%	-4.0%
Cc1ccc(C(=O)CC(=O)c2cccc(F)c2)c(O)c1	11.2µM*	-3.6	?	?	0.5%
COc1cc([N+](=O)[O-])ccc1NC(=O)CSc1nncn1-c1cccnc1	9.5%	1.2	0.0	-1.7%	·
CCN(CC)S(=O)(=O)c1cccc(-c2n[nH]c(=S)n2CC(C)C)c1	8.91µM*	-1.6	0.5	2.8%	-2.2%
CC(N1CCOC1=O)S(=O)(=O)c1ccccc1 (configuration not stated)	-28.2%	-1.9	-2.5	6.1%	0.0%
CCCC(C)NC(=O)COc1ccc(S(=O)(=O)c2ccc(OCC(=O)NC(C)CCC)cc2)cc1 (configuration not stated)	36.9%	0.9	5.8	-10.7%	0.2%
CCNC(=S)N=Nc1c(O)[nH]c2ccc(C(C)C)cc12	2.82µM*	?	-2.7	7.08µM*	-2.2%
COc1cccc(-c2csc(N3CCN(C(=S)Nc4ccc(Cl)cc4)CC3)n2)c1	?	2.4	2.0	?	-9.0%
Cc1ccc(CN(C)C(=O)COC(=O)CSc2cc(C)c3ccccc3n2)cc1	·	-5.4	2.7	·	-8.1%
COC(=O)[C@]1(Cc2ccccc2)N[C@H](CN(C)S(=O)(=O)c2ccc(-c3ccccc3)cc2)[C@@H]2C(=O)N(Cc3ccccc3)C(=O)[C@@H]21	·	·	·	·	7.2%
COC(=O)c1sccc1NC(=S)Nc1cc(C)cc(C)c1	5.01µM*	7.1	-2.6	4.47µM*	-1.4%
COc1ccc(-c2oc3ccccc3c(=O)c2O)cc1OC	6.31µM*	·	·	?	·
COc1ccc(/C=C/C(=O)NC(=S)Nc2ccccn2)cc1	?	12.6	-4.4	-28.1%	-4.6%
C/C(=N\NC(=O)c1ccc(O)cc1)c1cccc(NC(=O)c2ccccc2C)c1	-19.6%	-5.8	3.6	-2.7%	10µM*
Cc1ccc(S(=O)(=O)Cc2ccc(C(=O)NCCc3ccccc3)o2)cc1	-8.1%	-26.9	81.4*	-12.8%	7.8%
O=C(Nc1ccc2ccccc2c1)c1cnccn1	20.2%	-5.2	?	-4.8%	·
CC(C)(C)c1ccc(C(=O)N2CCC(C(=O)NC3CC3)CC2)cc1	-1.6%	1.7	-1.0	-9.1%	-5.8%
O=C(CNC(=O)c1ccc(Cl)cc1Cl)OCc1ccccc1	·	-23.7	21.7	·	5.4%
Cc1ccc(S(=O)(=O)Nc2nc(-c3ccccc3)cs2)cc1	-38.7%	7.0	1.2	3.4%	5.1%
Cc1c(Cl)cccc1NC(=S)NC1CCN(Cc2ccccc2)CC1	10µM*	-5.7	-1.8	-95.5%	6.7%
CC(C)OCCCNC(=O)c1ccc2c(=O)n(Cc3ccc4c(c3)OCO4)c(=S)[nH]c2c1	3.4%	-4.0	-2.8	1.8%	5.5%
Cc1cc(Nc2ncc(Cl)cc2Cl)n(-c2ccccc2C)n1	8.91µM*	4.1	3.3	?	-0.6%
Cc1noc(C)c1COc1ccc(C(=O)NNC(=O)c2ccccc2O)cc1	·	1.7	-2.9	·	-9.3%
COC(=O)c1c(N)sc2c1CCN(c1ncc(C(F)(F)F)cc1Cl)C2	1.58µM*	1.5	0.2	?	-2.7%
Fc1cccc(NC(=S)N2CCc3ccccc32)c1	8.91µM*	4.1	7.6	?	-4.3%
SMILES	RORgamma inh	TRPV1 PAM	TRPV1 ag	Gal4-VP16 FLuc	uPA surface inh
O=C(NNC(=S)NC(=O)c1ccccc1[N+](=O)[O-])c1ccccc1O	-15.4%	-9.9	-0.5	-16.4%	-9.5%
Cc1ccc(NC(=O)C2CCN(S(=O)(=O)c3ccc(N4CCCC4=O)cc3)CC2)cc1Cl	?	-4.4	-0.3	3.16µM*	2.8%
CSc1sc(C#N)c2c1/C(=N\O)CCC2	16.4%	3.3	-0.9	9.6%	-3.8%
COc1ccc(S(=O)(=O)c2ccc(OC)cc2)cc1	9.8%	-23.5	-0.8	-0.7%	-2.6%
N#Cc1nc(Nc2ccccc2)nc(NC2CCCC2)n1	·	·	·	-24.9%	·
CC1CCN(Cc2c(C(=O)N/N=C/c3ccccc3O)nnn2-c2nonc2N)CC1	10µM*	0.6	-0.3	7.94µM*	6.6%
Cc1cccc(NC(=O)c2cnc3sccn3c2=O)c1	-21.5%	-6.3	8.1	-12.9%	10µM*
CCCCc1n[nH]c(=S)n1Cc1ccccc1	3.98µM*	-2.9	-2.2	15.8µM*	-1.8%
CCn1c(=S)[nH]c2cc(S(=O)(=O)N3CCCCC3)ccc21	10µM*	-3.2	2.8	?	-14.6%
O=C(N/N=C/c1ccccn1)c1ccncc1	0.9%	5.1	-3.4	3.4%	4.7%
COc1cccc(/C=N/Nc2ccc([N+](=O)[O-])cn2)c1O	4.47µM*	0.4	-0.8	7.08µM*	-14.1%
CC(=O)Oc1cc(OC(C)=O)c2c(=O)cc(-c3ccc(OC(C)=O)c(OC(C)=O)c3)oc2c1	?	·	·	35.5µM*	·
Cn1c(-c2ccccc2)n[nH]c1=S	?	-3.5	-1.2	-8.6%	0.3%
Cc1ccc(SCCNC(=O)c2ccccc2F)cc1	1.5%	-29.4	80.1*	-12.6%	10.6%
CCOc1ccc(-n2cc(-c3ccccc3)c3c(=S)nc[nH]c32)cc1	1µM*	9.5	-8.7	1.12µM*	20.0%
COc1ccc(NC(=S)N2CCN(c3ccccn3)CC2)cc1OC	?	-8.4	-1.5	-20.5%	0.6%
O=[N+]([O-])c1cc(S(=O)(=O)NCCN2CCOCC2)ccc1Sc1nnnn1-c1ccccc1	11.2µM*	-16.2	4.6	20µM*	-16.0%
O=C1/C(=C/c2ccncc2)SC(=S)N1Nc1ccccc1	?	-0.1	0.0	?	-1.0%
OCCOCCn1c(C(CO)Nc2nc(-c3cccc(Br)c3)cs2)nc2ccccc21 (configuration not stated)	·	·	·	·	1.8%
Cc1ccc(NC(=O)c2cccc(-n3cnnn3)c2)cc1Cl	·	-14.5	3.5	·	7.0%
Cc1cc(NC(=O)c2sccc2C)n(-c2cccc(Cl)c2)n1	0.9%[10 µM]	-3.0	6.0	10.6%	-0.4%
